Drawing on PubChem BioAssay AID2314 (National Center for Advancing Translational Sciences (NCATS), 2010), this text covers max response for 60 compounds.

The campaign covered roughly 300,000 compounds. About 37,000 (12%) were called active. The sample holds actives, similar compounds and a random draw of the others, so the mix is not that of the screen. Unmarked numbers belong to inactive results. Cut-off read from the data, not from the text of the source: active = max response mostly above about 13% (no sharp cut-off); inactive = mostly below about 14%.

A short description of the experiment: Cycloheximide Counterscreen for Small Molecule Inhibitors of Shiga Toxin. Note: read at 38.3 µM for the half of the compounds with a filed dose; 0% is about no effect. The settings on record: cell reporter, cycloheximide protein synthesis inhibition counterscreen; hits give high values. (In general: A counterscreen serves to expose hits that act by an unwanted route or on another target.)
As for `C=C(C)C(=O)Nc1cccc(C(C)=O)c1`, the max response was -4.07%.

For `COc1cc(/C=C/C(=O)OCC(=O)N2CCOCC2)ccc1OCC#N`, the max response was -1.28%. In the case of `CCOC(=O)Cc1csc(NC(=O)CSc2ccc(Br)cc2)n1` it was -1.14%; in that of `O=C1Nc2ccccc2C12Nc1ccccc1S2` (stereo not given), 33.2% (active); in that of `N#Cc1c(NC(=O)c2ccc(N3CCOCC3)c([N+](=O)[O-])c2)sc2c1CCCC2`, 1.18%. Regarding `Cc1cc(C)n(-c2cc(Oc3ccccc3)ncn2)n1`, the max response is 21.7%. Then `CN(C)CCCN=Cc1c(O)n(Cc2ccco2)c(=O)[nH]c1=O`, with 8%; and `O=C1C=C(c2ccc(Cl)cc2)C(=O)N1Nc1ccccc1`, with -6.32%. Take `Nc1nc(SCC(=O)N2CCN(S(=O)(=O)c3ccc(Cl)cc3)CC2)n[nH]1`: the max response was 6.07%. Consider `CCOC(=O)C1(Cc2ccc(Cl)cc2)CCN(C(C)CCn2cccn2)CC1` (stereo not given), for which the max response is -3.1%. As for `Oc1ccccc1C1=NN(c2ccccc2)C(c2ccccc2)C1` (stereo not given), the max response is 49.1% (active). For the compound `Cc1ccnc(NS(=O)(=O)c2ccc(NC(=O)c3oc4ccc(F)cc4c3C)cc2)n1`, the max response was -2.51%. For the compound `COc1ccc(CCNC(=O)C2CC3Cn4c(nc5cc(C)c(C)cc54)C3N2C)cc1` (stereo not given), the max response is -2.66%. Then `C[N+](C)(C)CCNC(=O)c1cc[n+](Cc2ccccc2)c(/C=N/O)c1`, with -2.41%. As for `Cc1ccc(CSc2nc(-c3ccccc3)c(C#N)c(=O)[nH]2)cc1`, the max response is -11.1%.

On to `O=Cc1c(N2CCN(c3cccc(Cl)c3)CC2)nc2ccccn2c1=O`, for which the max response was 3.1%.

For the compound `CCn1c(SCC(=O)Nc2ccc3c(c2)OCCO3)nc2c(c1=O)SC(C)C2` (stereo not given), the max response is -2.67%. In the case of `CC(=NCC1CCCO1)c1c(O)n(-c2ccccc2)c(=O)[nH]c1=O` (stereo not given) it was 4.02%. With `Cc1ccc(C(=O)NCCN2CCOCC2)cc1C`, the max response is 0.531%. With `NC(=O)C1(C(N)=O)OC1c1ccc(Cl)cc1Cl` (stereo not given), the max response was -2.97%. Take `CCOc1ccc(OCc2ccc(C(=O)N(C)c3ccccc3)o2)cc1`: the max response was 2.57%. In the case of `COc1ccc(-c2cn3ccc(C)cc3n2)cc1`, the max response was -1.85%. As to `COc1ccccc1Cc1nc(-c2ccc(C)cc2)no1`, the max response was 35.3% (active). As for `CCN(CC(=O)Nc1ccc2c(c1)OCCO2)Cc1cc(=O)oc2cc(C)c(C)cc12`, the max response was 11.2% (active). As for `CCCC(C(=O)NCc1ccco1)N(C(=O)CNS(=O)(=O)c1ccccc1)C1CCCC1` (stereo not given), the max response is 2.82%. For `Cc1ccc(OCCCCN2CCCCC2)c(Br)c1`, the max response was 10.9%. For `CSc1ccc(NC(=O)/C=C/C(=O)O)cc1`, the max response was 6.1%. On to `OCC1(Cc2ccccc2C(F)(F)F)CCN(Cc2ccncc2)CC1`, for which the max response is 0.237%. For `NC(=O)C1CCN(C(=O)COc2cccc3cccnc23)CC1`, the max response was -4.62%.

For `COc1ccc(-c2nc(N)ncc2-c2ccc(Cl)cc2)c(O)c1`, the max response is -1.99%.

Take `Cc1ccc(S(=O)(=O)Nc2ccc3ncccc3c2)cc1`: the max response is -2.27%. As for `O=C(Nc1nc(-c2cccnc2)cs1)c1ccccc1F`, the max response is 45.8% (active). Take `CCC(=O)N1CCc2cc(S(=O)(=O)CCC(=O)N3CCN(c4ccccc4F)CC3)ccc21`: the max response is 2.85%. Then `CC1CN(S(=O)(=O)c2ccc(C(=O)Nc3sccc3C(N)=O)cc2)CC(C)O1` (stereo not given), with -0.296%. As for `COc1ccccc1N1CCN(S(=O)(=O)CCNC(=O)c2ccc(OC(C)C)cc2)CC1`, the max response was -4.03%. On to `O=C(Cc1ccc(F)cc1)N/N=C/c1ccc2c(c1)OCO2`, for which the max response was 14.7%. `O=C(NCCc1ccc(Cl)cc1)c1cccc(N2CCCC2=O)c1`: the max response was 21.3% (active).

For the compound `COc1ccc(CN(C)C(=O)CC(c2ccccc2)c2ccccc2)cc1`, the max response was -2.05%. Then `CCCc1nnc(NC(=O)CCC(=O)NC2CC2)s1`, with -2.75%. `CCOC(=O)C1CCN(C(=O)Cn2nc(C)c3c(C)n(-c4ccccc4)nc3c2=O)CC1`: the max response is -0.326%. Take `O=C(COC(=O)Cn1cnc2ccccc21)Nc1cccc2c1C(=O)c1ccccc1C2=O`: the max response was -4.76%. In the case of `C/C(=N\NS(=O)(=O)c1ccc(Cl)cc1)c1ccc(NC(=O)c2ccco2)cc1` it was 34.2% (active); in that of `CCOc1ccccc1NC(=O)CCc1nnc2ccc(NCc3ccco3)nn12`, 2.03%.

`CSc1ccccc1NC(=O)CN(C)CC(=O)Nc1cccc(Br)c1`: the max response is 1.62%. Consider `Cn1c(CO)cnc1SCc1ccccc1`, for which the max response was 21.1% (active). Regarding `COc1cc(CN2CCCN(C)CC2)c([N+](=O)[O-])cc1OC`, the max response was -2.2%. Regarding `CC(NC(=S)Nc1ccc(OC(F)F)cc1)c1ccc(F)cc1` (stereo not given), the max response was 1.93%. Then `CCOC(=O)c1cc(C(=O)Nc2ccc(S(=O)(=O)Nc3ccc(OC)cc3)cc2)nn1C`, with 3.41%; and `N#CCOc1ccc(C2=NO[C@@H]3[C@@H]4C[C@@H]([C@H]5C(=O)N(c6ccc7c(c6)OCO7)C(=O)[C@@H]45)[C@H]23)cc1`, with -3.49%; and `CCCc1cc(=O)[nH]c(SCC(=O)N2C(C)CCCC2C)n1` (stereo not given), with -2.36%.

For the compound `COc1ncnc2sc3c(c12)CCCC3`, the max response is -0.884%. In the case of `O=C(CN1C(=O)COc2ccccc21)NCCN1CCc2ccccc2C1`, the max response is 4.27%. As to `CCSc1nnc(-c2cc3c(s2)-c2ccccc2CC3)o1`, the max response is 40.7% (active). Regarding `O=C(CCS(=O)(=O)Cc1ccccc1)Nc1ccc2c(c1)OCCO2`, the max response is -1.91%. Consider `CC(=O)N1c2ccc(S(=O)(=O)N3CCCC(C(=O)NCc4ccc(Cl)cc4)C3)cc2CC1C` (stereo not given), for which the max response is 10.9%. As for `COc1ccc2nc(Nc3nc(-c4ccncc4)cs3)sc2c1`, the max response is 21.5%. Turning to `O=C(NCc1cccs1)c1ccc(Br)o1`, the max response was 6.23%.

Take `O=C(NCc1ccncc1)C1CCN(C(=O)c2cccc(Cl)c2)CC1`: the max response is -4.47%. As to `COc1ccc(NC(=O)CCn2ccnc2)c(OC)c1`, the max response was -2.17%. For `NC1=NC(=O)C(Cc2cccc(Cl)c2)S1` (stereo not given), the max response is 13%.
